Data published in publication PMC4336329 (PLoS ONE, 2015).
Hit rate of the full screen: of about 310,000 compounds, about 14,000 (4.5%) showed an effect of 50% or more. The effect is printed as a negative number. This is one part of a sample in which strong results are shown more often than they occur.

Target: human ether-à-go-go-related gene (hERG) potassium channel (human, UniProt Q12809)
Assay: primary screen, population patch clamp on CHO cells stably expressing hERG; higher = less effect of the substance
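Note: peak tail current of the secondary pulse compared with the same well before compound.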

Sequence of human ether-à-go-go-related gene (hERG) potassium channel (Q12809 whole entry, looked up): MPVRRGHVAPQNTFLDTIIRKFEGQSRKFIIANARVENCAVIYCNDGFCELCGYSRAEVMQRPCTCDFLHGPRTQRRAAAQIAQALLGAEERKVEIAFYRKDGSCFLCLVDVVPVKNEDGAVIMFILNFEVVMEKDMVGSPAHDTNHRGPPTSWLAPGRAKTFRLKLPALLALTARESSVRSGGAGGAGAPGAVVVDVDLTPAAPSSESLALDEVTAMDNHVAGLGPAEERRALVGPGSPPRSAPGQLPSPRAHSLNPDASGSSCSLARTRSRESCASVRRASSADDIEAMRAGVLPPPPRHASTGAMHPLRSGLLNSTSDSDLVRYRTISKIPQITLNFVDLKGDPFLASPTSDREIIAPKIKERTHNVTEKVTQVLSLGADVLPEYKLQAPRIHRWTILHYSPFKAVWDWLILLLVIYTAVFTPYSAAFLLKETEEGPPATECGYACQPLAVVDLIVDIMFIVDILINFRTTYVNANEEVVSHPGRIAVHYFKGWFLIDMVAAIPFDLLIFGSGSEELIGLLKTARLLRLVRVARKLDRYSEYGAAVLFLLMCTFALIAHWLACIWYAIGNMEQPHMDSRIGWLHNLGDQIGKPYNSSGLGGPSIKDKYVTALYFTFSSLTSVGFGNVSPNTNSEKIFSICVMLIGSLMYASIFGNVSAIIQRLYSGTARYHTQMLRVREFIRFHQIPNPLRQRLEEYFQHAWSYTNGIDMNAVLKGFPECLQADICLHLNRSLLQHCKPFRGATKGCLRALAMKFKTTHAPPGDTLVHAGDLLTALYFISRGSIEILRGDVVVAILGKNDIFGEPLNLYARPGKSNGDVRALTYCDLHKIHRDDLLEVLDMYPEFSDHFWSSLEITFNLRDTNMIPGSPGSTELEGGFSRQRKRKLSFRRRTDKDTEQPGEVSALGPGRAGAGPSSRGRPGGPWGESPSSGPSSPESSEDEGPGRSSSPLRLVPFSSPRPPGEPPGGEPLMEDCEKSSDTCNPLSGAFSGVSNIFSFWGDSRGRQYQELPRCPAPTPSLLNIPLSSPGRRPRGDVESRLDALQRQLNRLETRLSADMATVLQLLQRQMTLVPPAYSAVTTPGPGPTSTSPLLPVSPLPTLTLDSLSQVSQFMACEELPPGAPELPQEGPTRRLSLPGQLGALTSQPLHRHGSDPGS

SMILES | hERG current change (%, negative = inhibition) at 10uM
CCOc1ccc(NC(=O)CN2CCN(CC(=O)Nc3cccc(F)c3)CC2)cc1 | -86.3%
Cc1oc(-c2cc(F)ccc2F)nc1CN1CCN(C)C(=O)[C@@H]1C | 8.32%
O=C(N/N=C/c1ccncc1)c1cccc([N+](=O)[O-])c1 | -5.83%
CC(=O)OCc1c(C(F)(F)F)nn(C)c1Oc1cccc(C(F)(F)F)c1 | 2.3%
CCN1CCN(CCc2nc3cc([N+](=O)[O-])ccc3n2C)CC1 | -16.9%
Cn1c(NCc2ccccc2)nc2c1c(=O)n(Cc1ccc(Br)cc1)c(=O)n2C | 4.56%
CCCCNC(=O)N1CCN(c2ccnc3cc(Cl)ccc23)CC1 | -78.2%
CCN(CC)C(=O)CSc1ncnc2c1cnn2Cc1ccccc1 | -19.9%
COc1cnc(SCc2c(Cl)cccc2Cl)nc1Cl | -1.4%
Cn1nc(-c2ccccc2)c(-c2nc(-c3ccc(Cl)cc3)no2)c1Cl | 6.65%
Cc1c(C(=O)Nc2ccc(F)c(F)c2)oc2ccc(S(=O)(=O)N3CCCCC3)cc12 | -0.731%
Clc1ccc(SCCCN2CCCCC2)cc1.O=C(O)C(=O)O | -76%
OCCCc1nc2n(n1)C(c1ccccc1)C=C(c1ccccc1)N2 (stereo not drawn) | -17.3%
CC(=C1C(=O)c2ccccc2C1=O)N1CCN(CCN=CC2=C(O)CC(C)(C)CC2=O)CC1 | -42.3%
CCN(CC)CCn1c(NS(=O)(=O)c2ccc(Cl)cc2)nc2ccccc21.Cl | -69.8%
O=C(NCc1cccnc1)NC1CC(=O)N(c2ccc3c(c2)OCCO3)C1 (stereo not drawn) | -0.536%
Cc1ccc(NC(=O)Cc2ccc(Cl)c(Cl)c2)cc1S(=O)(=O)N(C)C | 7.88%
O=S(=O)(c1ccccc1C(F)(F)F)N1CCC(n2cnc3ccccc32)CC1 | -60.5%
Cc1cc(C)c(C#N)c(Nc2cccc(Br)c2)n1 | 12.5%
COC(=O)c1cc(NC(=O)c2c(C)noc2C)ccc1N1CCOCC1 | 17.6%

SMILES | hERG current change (%, negative = inhibition) at 10uM
Cc1cc(=O)[nH]c(N/N=C/c2sccc2C)n1 | -1.84%
CC[n+]1c(C)sc2cc(C)ccc21.[I-] | 15%
CC12CC[C@H]3[C@@H](CCC4(O)C[C@H](O)CCC34/C=N/NC(=O)c3ccccc3Cl)C1(O)CCC2C1=CC(=O)OC1 (stereo partly drawn) | 9.69%
Cc1c(CC(=O)N2CCN(C(=O)C3COc4ccccc4O3)CC2)c(=O)oc2c(O)c(O)ccc12 (stereo not drawn) | -0.208%
Cc1cccn2c(=O)c3cc(C#N)c(=NC(=O)c4ccncc4)n(CCCOC(C)C)c3nc12 | -85.1%
CC1(C)C[C@@H]2C[C@@](C)(CN2C(=O)c2ccccc2)C1 | 11.3%
NS(=O)(=O)c1cccc(-n2cnnn2)c1 | -6.93%
O=C(CN1CCN(c2ccccn2)CC1)Nc1cccc(F)c1 | 5.56%
O=C1N=C(N2CCCCC2)S/C1=C\c1ccc(Cl)cc1 | 9.15%
CCOC(=O)c1cnc2ccccc2c1Nc1ccc2c(c1)OCCO2 | -12.3%
Cc1c(C(=O)Nc2c(F)cccc2F)sc2ncn(CC(=O)N3CCCCC3)c(=O)c12 | 3.98%
O=C(NNC(=O)C1[C@H]2CCCC[C@@H]12)Nc1cccc2ccccc12 (stereo partly drawn) | -6.11%
O=C(CNc1cccc2ccccc12)N/N=C/c1cccc(Oc2ccccc2)c1 | 18.2%
Cc1nc2sccn2c(=O)c1S(=O)(=O)NCCc1ccccc1 | -21.5%
CCOC(=O)CSc1nnc(-c2cccc(Cl)c2)n1CC | -3.47%
CCCS(=O)(=O)c1c(S(=O)(=O)CCC)c2cc(-c3ccncc3)ccn2c1C(=O)OC | -50.2%
OC(CNCCc1ccc(C(F)(F)F)cc1)COc1ccc2ccccc2c1 (stereo not drawn) | -46.5%
COc1ccc2nc(C)cc(NCc3cccc(C(F)(F)F)c3)c2c1 | -31.7%
COCCCNc1nc2c(-c3cccc(C(F)(F)F)c3)nnn2c2ccccc12 | -1.31%
CCCCCc1cc(=O)oc2c(C(CCN3CCN(c4ccccc4)CC3)c3ccc4c(c3)OCO4)c(OC)cc(OC)c12 (stereo not drawn) | 18.7%

SMILES | hERG current change (%, negative = inhibition) at 10uM
COc1cccc(CN2CCN(Cc3nc(C(C)C)cs3)CC2CCO)c1 (stereo not drawn) | -73.7%
O=C(CNC(=S)N(CCCN1CCOCC1)Cc1cccs1)N1CCCCCC1 | -41.4%
Cc1ccc(S(=O)(=O)c2nc(-c3ccccc3)oc2N2CCC(C(N)=O)CC2)cc1 | -26.3%
COc1ccc(OCC(=O)Nc2cccc(-c3nc4ccccc4[nH]3)c2)cc1 | -55.9%
Cn1cnc([N+](=O)[O-])c1Sc1ccc([N+](=O)[O-])cc1 | -62.1%
CNC(=S)Nc1cc(Cl)ccc1Oc1ccccc1 | -6.86%
Cc1ccc(C(CC(=O)N2CCCC2)c2ccccc2)c(O)c1 (stereo not drawn) | 4.04%
CCN(CC)c1ccc(CNCCc2ccc(F)cc2)cc1.Cl | -58.8%
O=C(O)C1C2C=CC(C3CC23)C1C(=O)O (stereo not drawn) | 10.6%
COC(=O)C1=NN(c2ccc(OC)cc2)C2C(=O)N(c3ccccc3OC)C(=O)C12 (stereo not drawn) | 10.7%
CCCNc1nc(C)nc2c1cnn2CCc1ccccc1 | -12.8%
CCOc1ccc(N(CC)C(=O)Cc2c(C(=O)O)n(C)c3ccccc23)cc1 | 16.8%
Cl.O=S(=O)(c1cccs1)N1CCN(C/C=C/c2ccccc2)CC1 | -49.3%
O=C(Nc1cccc(S(=O)(=O)N2CCOCC2)c1)C(c1ccccc1)N1CCCCC1 (stereo not drawn) | -37.9%
CCOc1ccc(OCCC(=O)Nc2ccc3c(c2)OCO3)cc1 | 10.2%
Cc1cccc(OCC(=O)NCc2cc(C)nc3ccccc23)c1 | -9.05%
CCOC(=O)c1cc2c(=O)n3ccccc3nc2n(Cc2ccco2)c1=NC(=O)c1cccc(OC)c1 | -43.8%
COc1cccc(CN2CCN(C(=O)c3cc(-c4ccccn4)nc4ccc(Cl)cc34)CC2)c1 | 17.1%
O=C(CSc1ccccc1)NC(=O)NCc1ccccc1 | 5.87%
Cc1cc(C(=O)COC(=O)c2ccc([N+](=O)[O-])o2)c(C)n1CC1CCCO1 (stereo not drawn) | -42.5%
